Screening data (PubChem BioAssay)
L929 necroptosis: L929 zVAD cell death inhibition; hit rate 0.38% among 220,000; AID 1377; viability rescue, % at 10 µM; L929 zVAD necroptosis rescue, ATP luminescence, 24 h; with zVAD 60 µM;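 active means activation, scaled between plate controls, above about 75%, limit read from the data; inactive means activation under that limit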;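 further: 0% = zVAD with DMSO and 100% = DMSO alone without zVAD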
Bim-Mcl-1: inhibitors of Bim-Mcl-1 interaction, human; Q07820; inhibition, % at 10 µM; Bead-based flow cytometry, Bim peptide-Mcl-1 binding; hit rate 0.1% among 190,000; in the data active means inhibition above about 40%;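 further: 0% = no compound tracer wells and 100% = peptide blocker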
Target sequence (Q07820 whole entry, looked up): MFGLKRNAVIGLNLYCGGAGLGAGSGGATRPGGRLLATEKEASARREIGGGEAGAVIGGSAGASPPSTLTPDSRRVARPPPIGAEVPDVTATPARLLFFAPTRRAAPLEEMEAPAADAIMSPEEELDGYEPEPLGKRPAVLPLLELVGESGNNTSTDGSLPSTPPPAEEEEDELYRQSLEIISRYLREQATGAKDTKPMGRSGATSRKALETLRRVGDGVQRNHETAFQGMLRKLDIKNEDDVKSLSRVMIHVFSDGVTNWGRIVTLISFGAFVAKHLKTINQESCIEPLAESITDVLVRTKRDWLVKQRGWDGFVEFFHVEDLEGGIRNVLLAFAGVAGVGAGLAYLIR
Mcl1 Noxa PPI: Mcl-1/Noxa interaction inhibition; TR-FRET Mcl-1/Noxa peptide binding, 2 h; inhibition, % at 21.7 µM; hit rate 1.5% among 220,000; AID 1022;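 active means compounds that cut the protein-peptide binding signal by more than 50% relative to plate controls in a single-dose test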;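 further: His-tagged Mcl-1 with rhodamine Noxa BH3 peptide and terbium anti-His antibody; 0% = Mcl-1 plus Noxa peptide wells and 100% = peptide-only wells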
TNF death inh: inhibitors of TNF-alpha induced necroptosis in Jurkat FADD-/- cells; activation (protection from cell death), % at 10 µM; hit rate 0.068% among 220,000; Jurkat FADD-/- TNF necroptosis rescue, ATP luminescence, 24 h; 0 = TNF only, 100 = no-TNF cells;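 active means activation, meaning protection from cell death, of at least 50% relative to plate controls; inactive means activation below 50%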;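 further: necroptosis triggered by 40 ng/mL TNF-alpha added together with compound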
Mcl1-Bid inh: disrupts binding of human Mcl-1 to Bid peptide. TR-FRET Mcl-1/Bid-Dy647 peptide binding, 1536-well. inhibition, % at 21.7 µM. hit rate 0.97% among 220,000;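 active means compounds that cut the binding signal by more than half at the single screening dose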;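 further: His-tagged Mcl-1 with europium anti-His antibody binding Bid BH3 peptide; 0% = Mcl-1 plus peptide wells and 100% = peptide-only wells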
Calpain2 inh: blocks pig calpain II enzyme activity. purified calpain II, fluorogenic peptide substrate, 30 min. inhibition, % at 16 µM. hit rate 0.37% among 220,000;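 active means inhibition above about 50%, limit read from the data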
An asterisk follows results filed as active. The list is not random: actives were taken first. Their share in the collection is about 2.8%.

How did O=C(CCc1nnc(Cc2ccc3c(c2)OCO3)o1)NC(c1ccccn1)C(F)(F)F (centres undefined) do in these assays?
L929 necroptosis: 2; Bim-Mcl-1: 0; Mcl1 Noxa PPI: 10; TNF death inh: 0; Mcl1-Bid inh: -34; Calpain2 inh: -8

Results for O=C1C2CC=C(Cl)CC2C(=O)N1CCCCCCN1C(=O)C2CC=C(Cl)CC2C1=O (centres undefined) ?
L929 necroptosis: -1; Bim-Mcl-1: 1; Mcl1 Noxa PPI: 55*; TNF death inh: -1; Mcl1-Bid inh: -27; Calpain2 inh: -199

How did CCCCCc1nnc(NC(=O)Cc2cccs2)s1 do in these assays?
L929 necroptosis: 0; Bim-Mcl-1: 0; Mcl1 Noxa PPI: 67*; TNF death inh: 2; Mcl1-Bid inh: 7; Calpain2 inh: -56

Results for CN1CCN(c2cc(-c3ccccc3)nc3cc(-c4ccc(F)cc4)nn23)CC1 ?
L929 necroptosis: 0; Bim-Mcl-1: 0; Mcl1 Noxa PPI: 52*; TNF death inh: 0; Mcl1-Bid inh: 6; Calpain2 inh: -364

How did Cc1cc(C)nc(Sc2nc(Cl)nc(N(c3ccccc3)c3ccccc3)n2)n1 do in these assays?
L929 necroptosis: 0; Bim-Mcl-1: -2; Mcl1 Noxa PPI: -1; TNF death inh: -23; Mcl1-Bid inh: -35; Calpain2 inh: 5

How did Cc1cc(C)cc(-n2c(SCC(=O)NCc3ccc4c(c3)OCO4)nc3ccccc3c2=O)c1 do in these assays?
L929 necroptosis: 0; Bim-Mcl-1: -6; Mcl1 Noxa PPI: 10; TNF death inh: 1; Mcl1-Bid inh: -83; Calpain2 inh: 10

How did Cc1nc2oc3ccccc3c(=O)c2c(=O)n1Cc1ccccc1 do in these assays?
L929 necroptosis: 3; Bim-Mcl-1: -2; Mcl1 Noxa PPI: -9; TNF death inh: 60*; Mcl1-Bid inh: -5; Calpain2 inh: -6

Results for CCOc1ccc(NC(=S)NNC(=O)CC(C)O)cc1 (centres undefined) ?
L929 necroptosis: 2; Bim-Mcl-1: -2; Mcl1 Noxa PPI: -1; TNF death inh: 1; Mcl1-Bid inh: -41; Calpain2 inh: -4

Results for CCc1ccc(C(N)=S)cc1 ?
L929 necroptosis: 1; Bim-Mcl-1: 0; Mcl1 Noxa PPI: -9; TNF death inh: 0; Mcl1-Bid inh: -62; Calpain2 inh: 25

Results for COc1ccc(NC(=O)Cc2c(SC)c3ccccc3n2Cc2ccccc2)cc1 ?
L929 necroptosis: 0; Bim-Mcl-1: -4; Mcl1 Noxa PPI: 78*; TNF death inh: 0; Mcl1-Bid inh: -4; Calpain2 inh: 40

Results for CCCCCSc1nnc2c(n1)OC(c1cccn1C)N(C(C)=O)c1ccccc1-2 (centres undefined) ?
L929 necroptosis: 0; Bim-Mcl-1: 0; Mcl1 Noxa PPI: 7; TNF death inh: 0; Mcl1-Bid inh: 98*; Calpain2 inh: -4

How did CN1CCN(CCc2nc3cc(NC(=O)c4ccco4)ccc3n2C)CC1 do in these assays?
L929 necroptosis: 0; Mcl1 Noxa PPI: 1; TNF death inh: -1; Mcl1-Bid inh: -29; Calpain2 inh: 54*

Results for CSc1nc2n(n1)C(C)C1=C(CCCC1=O)N2 (centres undefined) ?
L929 necroptosis: 12; Bim-Mcl-1: -5; Mcl1 Noxa PPI: -11; TNF death inh: 1; Mcl1-Bid inh: -48; Calpain2 inh: -139

What do the screens show for `CC(C)Cn1c(N)c(C(=O)COC(=O)c2ccc(F)cc2)c(=O)n(C)c1=O`?
L929 necroptosis: 0; Bim-Mcl-1: 1; Mcl1 Noxa PPI: 5; TNF death inh: -3; Mcl1-Bid inh: -7; Calpain2 inh: 53*

Results for c1cncc(C2OCC3(CO2)COC(c2cccnc2)OC3)c1 (centres undefined) ?
L929 necroptosis: -1; Bim-Mcl-1: 0; Mcl1 Noxa PPI: 3; TNF death inh: 0; Mcl1-Bid inh: 2; Calpain2 inh: 14

How did COc1ccc(-n2c(=S)[nH]c3cc(C(=O)NCc4ccco4)ccc3c2=O)cc1OC do in these assays?
L929 necroptosis: 0; Bim-Mcl-1: 0; Mcl1 Noxa PPI: 23; TNF death inh: -2; Mcl1-Bid inh: -30; Calpain2 inh: -2

What do the screens show for `N#Cc1cc2c([nH]c1=S)CCCCCC2`?
L929 necroptosis: 0; Bim-Mcl-1: -6; Mcl1 Noxa PPI: 46; TNF death inh: -3; Mcl1-Bid inh: 1; Calpain2 inh: 24

Results for O=C(/C=C/c1ccco1)Nc1cccc(NC(=O)/C=C/c2ccco2)n1 ?
L929 necroptosis: 2; Bim-Mcl-1: -3; Mcl1 Noxa PPI: 72*; TNF death inh: 2; Mcl1-Bid inh: -67; Calpain2 inh: -55

What do the screens show for `CCS(=O)(=O)NCC(c1cccnc1)N1CCN(c2ccc(OC)cc2)CC1` (centres undefined)?
L929 necroptosis: 0; Bim-Mcl-1: -1; Mcl1 Noxa PPI: 15; TNF death inh: 2; Mcl1-Bid inh: -33; Calpain2 inh: 63*

What do the screens show for `O=C1OC(c2ccccc2)=N/C1=C\N1CCCCC1`?
L929 necroptosis: 0; Bim-Mcl-1: -3; Mcl1 Noxa PPI: 15; TNF death inh: 0; Mcl1-Bid inh: -29; Calpain2 inh: 13

How did Cc1nn(Cc2ccc(Cl)cc2Cl)c(C)c1NC(=O)c1nn(C)cc1Cl do in these assays?
L929 necroptosis: 0; Bim-Mcl-1: -1; Mcl1 Noxa PPI: 5; TNF death inh: -1; Mcl1-Bid inh: -3; Calpain2 inh: 60*

How did N#C/C(=N\Nc1ccc(S(=O)(=O)N2CCc3ccccc32)cc1)C(N)=S do in these assays?
L929 necroptosis: 48; Bim-Mcl-1: 2; Mcl1 Noxa PPI: 60*; TNF death inh: -3; Mcl1-Bid inh: -7; Calpain2 inh: -44

What do the screens show for `C/C(=N\NC(=O)c1ccccc1O)C1C(=O)c2ccccc2C1=O`?
L929 necroptosis: 2; Bim-Mcl-1: -1; Mcl1 Noxa PPI: 66*; TNF death inh: -3; Mcl1-Bid inh: -92; Calpain2 inh: -10

What do the screens show for `CC(=O)C1=C(C)NC2=C(C(=O)c3ccccc32)C1c1ccccc1` (centres undefined)?
L929 necroptosis: 0; Bim-Mcl-1: -2; Mcl1 Noxa PPI: 12; TNF death inh: -2; Mcl1-Bid inh: -17; Calpain2 inh: 9

What do the screens show for `O=C(NCCC1=CCCCC1)c1ccc2c(c1)N(Cc1ccccc1)C(=O)CS2`?
L929 necroptosis: -1; Bim-Mcl-1: -5; Mcl1 Noxa PPI: -8; TNF death inh: -2; Mcl1-Bid inh: 4; Calpain2 inh: 60*

What do the screens show for `Cc1c(Br)c(=O)oc2c(Br)c(O)c(O)cc12`?
L929 necroptosis: 1; Bim-Mcl-1: 8; Mcl1 Noxa PPI: 64*; TNF death inh: 7; Mcl1-Bid inh: -112; Calpain2 inh: -121

Results for O=C(O)c1cccnc1SCC(=O)N1CCCc2ccccc21 ?
L929 necroptosis: 1; Mcl1 Noxa PPI: 4; TNF death inh: 5; Mcl1-Bid inh: -32; Calpain2 inh: 7

Results for CC(=O)Nc1cccc(NC(=O)Nc2ccc(C)c(Cl)c2)c1 ?
L929 necroptosis: 2; Bim-Mcl-1: 0; Mcl1 Noxa PPI: 13; TNF death inh: 3; Mcl1-Bid inh: 1; Calpain2 inh: 5

Results for Oc1c(C(c2ccccc2Cl)N2CCCC2)ccc2cccnc12 (centres undefined) ?
L929 necroptosis: 0; Bim-Mcl-1: 0; Mcl1 Noxa PPI: 28; TNF death inh: -7; Mcl1-Bid inh: -3; Calpain2 inh: 29
